Screening data (PubChem BioAssay)
CBFb-RUNX1 inh = CBF-beta/RUNX1 interaction disruption. AlphaScreen CBFb-His/RUNX1-biotin binding, biochemical. 230,000 tested, under 10 active. Potency, µM (top dose mostly 59.8 µM), for the others: at the top dose activity, negative = inhibition, hits mostly inhibitors. AID 1477. Q01196+Q13951; also: % of control where 0% means no effect
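Read-out: AlphaScreen. Format: His-CBF-beta with biotinylated RUNX1 (30 nM each) preincubated 20 min, compound 15 min, Ni-chelate plus streptavidin beads 90 min; room temperature throughout.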
HPGD inh = blocks human HPGD enzyme activity. P15428. purified HPGD, NADH fluorescence kinetic, PGE2 substrate. Potency, µM, for inactives: at the highest dose activity change, negative = inhibition, actives largely listed as inhibitors. 150,000 tested, 4.3% active; active = well fitted inhibition curve with a large enough effect, not every such curve was filed as active; inconclusive = small, poorly fitted or top-dose-only effect, or another doubt; inactive = no such curve, though single readings can be large or run the other way; also: potency is read from the fitted curve at half-maximal effect; % is scaled to controls: 0 for no effect and ±100 for the full control effect
Target sequence (P15428 whole entry, looked up): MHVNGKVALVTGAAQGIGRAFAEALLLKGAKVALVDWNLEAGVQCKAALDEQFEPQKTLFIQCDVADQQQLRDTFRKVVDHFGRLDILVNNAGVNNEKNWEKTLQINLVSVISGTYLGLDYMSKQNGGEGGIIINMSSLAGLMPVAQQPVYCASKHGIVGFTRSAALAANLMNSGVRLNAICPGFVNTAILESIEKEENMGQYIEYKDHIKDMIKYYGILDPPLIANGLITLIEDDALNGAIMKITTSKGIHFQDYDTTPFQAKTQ
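20 nM HPGD preincubated 15 min at room temperature with compound in 50 mM Tris-HCl pH 8, 0.01% Tween 20. Started with 1 mM NAD+ and 30 uM prostaglandin E2; NADH fluorescence (360/450 nm) read 5 times over 30-s intervals, last minus first.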
ALDH1A1 inh = inhibitors of human aldehyde dehydrogenase 1A1; P00352; Purified ALDH1A1, NADH fluorescence, propionaldehyde substrate; Potency, µM (doses to about 75.3 µM), for inactives: top-dose activity, negative = inhibition, most hits filed as inhibitors; 220,000 tested, 7.3% active; active = well fitted inhibition curve with a large enough effect, not every such curve was filed as active; inconclusive = small, poorly fitted or top-dose-only effect, or another doubt; inactive = no such curve, though single readings can be large or run the other way;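 also: potency is read from the fitted curve at half-maximal effect; plate controls were no enzyme wells and a reference inhibitor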
Target sequence (P00352 whole entry, looked up): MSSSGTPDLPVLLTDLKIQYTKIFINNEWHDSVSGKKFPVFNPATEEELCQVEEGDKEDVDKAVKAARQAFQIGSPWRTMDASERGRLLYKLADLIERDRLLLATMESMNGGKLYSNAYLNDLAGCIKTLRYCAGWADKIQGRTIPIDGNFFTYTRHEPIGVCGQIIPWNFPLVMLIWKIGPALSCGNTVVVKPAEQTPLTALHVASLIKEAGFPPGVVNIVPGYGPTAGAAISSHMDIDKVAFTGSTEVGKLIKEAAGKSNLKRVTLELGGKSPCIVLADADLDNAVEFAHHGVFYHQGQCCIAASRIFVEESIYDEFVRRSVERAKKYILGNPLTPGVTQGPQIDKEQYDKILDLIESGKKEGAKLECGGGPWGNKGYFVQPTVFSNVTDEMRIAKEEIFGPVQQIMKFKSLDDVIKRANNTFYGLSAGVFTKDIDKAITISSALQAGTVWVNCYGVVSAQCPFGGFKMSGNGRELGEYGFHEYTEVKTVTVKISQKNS
HTT cytoprotect = protects HTT-Q103 PC12 cells, measured by ATP. 230,000 tested, 0.14% active. AID 1471. PC12 HTT-Q103 induced, cytoprotection, ATP luminescence, 40 h. Potency, µM (series often up to 56.4 µM), inactives show cytoprotection (ATP increase), actives largely listed as activators; also: potency is read from the fitted curve at half-maximal effect; % of control where 0% means no effect; nearly all actives have a fitted effect of over 45% in size
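PC12 cells with ecdysone-inducible HTT exon 1 Q103-GFP, induced with 100 nM tebufenozide and co-treated with library compounds in a dose series (1536-well, 1500 cells/well). Cytoprotection read as ATP content by ATPlite luminescence.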
JMJD2E inh = blocks human JMJD2E demethylase activity | B2RXH2 | JMJD2E catalytic domain, FDH-coupled NADH fluorescence (FDH is formaldehyde dehydrogenase) | Potency, µM (series often up to 57.1 µM), for inactives: at the top dose activity change, negative = inhibition, hits mostly inhibitors | 230,000 tested, 1.6% active; active = well fitted inhibition curve with a large enough effect, not every such curve was filed as active; inconclusive = small, poorly fitted or top-dose-only effect, or another doubt; inactive = no such curve, though single readings can be large or run the other way;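 also: potency is read from the fitted curve at half-maximal effect; 0% = wells with enzyme and -100% = buffer wells without enzyme; nearly all actives have a fitted effect of over 50% in size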
HttQ103 aggreg = mutant huntingtin aggregation inhibition | PC12 HttQ103-GFP aggregates, Acumen cytometry, 40 h | 220,000 tested, 1.1% active | Potency, µM (doses to about 46.1 µM), without a hit: top-dose activity change, negative = inhibition, actives largely listed as inhibitors; also: potency is read from the fitted curve at half-maximal effect; % is scaled to controls: 0 for no effect and ±100 for the full control effect; nearly all actives have a fitted effect of over 60% in size
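Quantitative HTS on tebufenozide-induced (100 nM) PC12 cells stably expressing polyQ103 Huntingtin exon 1–GFP. Reduction of bright GFP aggregates, detected by laser scanning cytometry after lysis, identified actives across the titration.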
* = called active by the depositor; u = inconclusive; x = no result shown; [ ] = another dose, or the depositor's remark. Sampled rows, rich in hits. Any-hit rate of the full collection: about 9.8%. Unless noted, calls follow the shape of the dose curve; as a rule, active = well fitted curve in the direction sought with a large enough effect; inconclusive = small, poorly fitted or top-dose-only effect, or another doubt; inactive = no such curve, though single readings can be large; an effect the other way counts as inactive or inconclusive.

SMILES | CBFb-RUNX1 inh | HPGD inh | ALDH1A1 inh | HTT cytoprotect | JMJD2E inh | HttQ103 aggreg
Cc1ccc(-n2c(C)c([N+](=O)[O-])c3ccc(O)c(CN(C)C)c32)cc1 | -0.2% | -11.9% | u | -3.9% | 7.3% | 2.51µM*
C/C(=N\NC(N)=O)c1c(F)cccc1F | 10.9% | x | 5.5% | -7.7%[10 µM] | -5.5% | -16.1%[9.22 µM]
Cc1cc(NC(=S)NC(=O)c2ccccc2)ccc1-c1cc2ccccc2oc1=O | -4.8% | -4.5% | 8.91µM* | -46.8%[10 µM] | 2.8% | 0.3%
COc1ccc(S(=O)(=O)N2CCOC2CNC(=O)C(=O)NCc2cccnc2)cc1C (stereo not given) | 1.2% | x | x | 2.5%[10 µM] | 4.4% | 14.2%[9.22 µM]
COc1ccc(OC)c(C2CC(=O)N3CN(c4cccc(Cl)c4)CSC3=C2C#N)c1 (stereo not given) | -0.6% | -20.2% | 35.5µM* | -21.8% | u | -9.7%
COc1ccccc1Cn1cccc1C=O | -5.0% | x | 14.1µM* | -11.2%[10 µM] | 0.2% | -4.7%[9.22 µM]
O=C(CSc1nc2ccc(Nc3nc(N4CCOCC4)nc(N4CCOCC4)n3)cc2s1)N1CCOCC1 | -0.5% | 22.4µM* | 3.6% | 16.0%[10 µM] | -18.2% | -7.9%
COc1ccc(NC(=O)CN2CCN(CC(=O)Nc3ccccc3F)CC2)cc1OC | 12.9% | -9.4% | 22.4µM* | 0.2%[10 µM] | u | 17.2%
CC(C)CC(c1nnnn1Cc1ccccc1)N1CCN(C(=O)c2ccco2)CC1 (stereo not given) | 4.1% | -0.1% | 25.1µM* | -2.6%[10 µM] | -9.7% | -1.7%
CSc1ccccc1C(=O)N1CCc2ccccc2C1 | 11.1% | x | 1.4% | x | -4.1% | -11.6%
COC(=O)[C@@]1(Cc2ccccc2)[C@H]2c3cc(C(=O)N(C)C)n(Cc4c(CO)[nH]cc(C)c4=O)c3C[C@H]2CN1C(=O)c1ccccc1 | -13.1% | -7.5% | -4.0% | -0.9% | u | x
CCN1C(=O)N(C(C)=O)C2C1N(C(C)=O)C(=O)N2C(C)=O (stereo not given) | 2.4% | x | 3.8% | x | 8.0% | x
Cc1ccc(-n2[nH]c(C)c(C=Nc3ccc(S(=O)(=O)Nc4nccs4)cc3)c2=O)cc1 | 2.0% | u | -15.6% | -8.6%[10 µM] | -2.9% | 5.4%
CCOc1ccc2nc(SCC(=O)c3cccs3)sc2c1 | 22.0% | 5.01µM* | 12.6µM* | -32.5% | 3.4% | 5.0%
CCOC(=O)C1=C(c2ccccc2)NC(=S)NC1c1ccc(Cl)c([N+](=O)[O-])c1 (stereo not given) | -7.1% | -23.9% | 0.708µM* | x | 3.9% | 1.7%
COc1cc(C2N(c3ccccn3)C(=O)C3CCCN32)cc(OC)c1OC (stereo not given) | 3.8% | x | 22.4µM* | -8.8% | -7.1% | -4.3%
COc1ccccc1NC(=O)C(=O)/C=C(\O)c1ccccc1 | -5.0% | x | x | 4.2%[10 µM] | -19.4% | -9.7%[9.22 µM]
COc1ccc(NC(=O)CC2C(=O)N(c3ccc(Cl)cc3)C(=S)N2CCc2ccccn2)cc1 (stereo not given) | -8.5% | -18.7% | 15.8µM* | 5.6%[10 µM] | -8.0% | u
CC(C)(CCl)C(=O)Nc1ccnc(-c2ccncc2)n1 | 1.2% | x | 1.9% | -21.5%[10 µM] | -1.1% | 3.9%
CC(C)=CCC/C(C)=C/COc1c2occc2cc2ccc(=O)oc12 | u | u | 8.91µM* | -5.8%[1.9 µM] | u | x
CN(C)CCN1C(=O)C(O)=C(C(=O)c2cc3ccccc3o2)C1c1cccc(Br)c1 (stereo not given) | -1.9% | -10.8% | -1.4% | -5.8% | -4.9% | 16.0%
O=C(Nc1ccc([N+](=O)[O-])cn1)c1ccc2c(c1)OCO2 | -1.7% | x | 6.2% | -3.2% | 1.5% | -13.5%
O=C(NCCc1cn2ccccc2n1)c1cc(COc2ccc3ncccc3c2)on1 | 1.8% | x | u | -80.6% | -11.6% | 11.2µM*
COc1ccc(-n2ncc(Cl)c(Cl)c2=O)cc1 | 14.5% | x | 10µM* | x | 4.2% | 3.98µM*
CCN(C(=O)CC(C)C)c1nnc(Cn2nnc3ccccc32)s1 | 5.1% | x | -0.3% | 0.891µM* | -0.6% | -27.0%
SMILES | CBFb-RUNX1 inh | HPGD inh | ALDH1A1 inh | HTT cytoprotect | JMJD2E inh | HttQ103 aggreg
CC(C)CN1C(=O)C(=Nc2cccnc2)c2ccccc21 | 7.4% | x | 1µM* | -7.1% | u | 1.2%
Cc1ccc2nc(C3CCCN3Cc3nc(CCC(C)C)no3)[nH]c2c1 (stereo not given) | 3.1% | x | -5.0% | -8.0%[10 µM] | 1.1% | -4.4%[9.22 µM]
CNC(=O)c1cc2c(ccc3ccccc32)o1 | -3.7% | x | u | -48.9% | u | -0.8%
Cc1ccc2oc(=O)c3cc(C(=O)NCCN4CCc5ccccc5C4)sc3c2c1 | 2.2% | u | 28.2µM* | x | -9.7% | -13.0%
COc1ccc(NC(=O)CC(c2ccc(F)cc2)c2ccc(OC(C)C)cc2)cc1 (stereo not given) | 2.5% | -3.5% | 0.199µM* | -13.9%[10 µM] | -0.5% | -11.1%
CCOC(=O)c1c(NC(=O)CSc2ncnc3ccccc23)sc(C(C)=O)c1C | -0.2% | u | -14.6% | 2.51µM* | 1.1% | -22.5%
Cc1nnc(SCc2cc([N+](=O)[O-])cc3c2OCOC3)n(N)c1=O | -4.7% | x | 3.2% | -7.8% | -3.5% | -2.5%
O=C(O)CCCCCn1c(SCC(=O)c2ccc(O)c(O)c2)nc2ccsc2c1=O | -15.3% | u | -13.6% | x | 10µM* | 23.6%
Cc1ccc2cc(CN(Cc3ccc4c(c3)OCO4)Cc3nnnn3Cc3ccco3)c(=O)[nH]c2c1 | -16.8% | -27.7% | 14.1µM* | -9.6%[10 µM] | u | -4.3%
COC(=O)C(N)Cc1ccc(O)c(O)c1 (stereo not given) | -18.6% | -0.1% | 2.8% | -53.2% | 14.1µM* | -2.8%
CCN(CCCNc1ncnc2nc[nH]c12)c1cccc(C)c1 | -11.6% | -9.3% | 5.7% | -6.6%[10 µM] | 1.6% | -30.8%
CC1CCC(C(C)C)C(OC(=O)COC(=O)c2ccc(=O)[nH]c2)C1 (stereo not given) | 14.3% | -11.0% | 5.1% | 1.3%[10 µM] | 1.5% | -5.2%
Cc1ccc(C2N(c3ccc(Cl)cc3)C(=O)N3CCCN23)cc1 (stereo not given) | 24.9% | x | 0.4% | 6.2%[10 µM] | -15.8% | 8.1%[9.22 µM]
COc1ccc(-n2c(C)cc(C(=O)CN3C(=O)NC4(CCCc5sccc54)C3=O)c2C)cc1 (stereo not given) | 6.2% | -21.7% | -7.9% | u | 16.4% | u
COc1cc2c(cc1NC(=O)C(C)OC(=O)c1ccc(S(=O)(=O)Nc3ccccc3Cl)cc1)oc1ccccc12 (stereo not given) | 12.9% | x | 1.5% | -37.4% | u | -29.3%
O=C(CC1CS(=O)(=O)CC1CC(=O)Oc1ccccc1F)Oc1ccccc1F (stereo not given) | -1.0% | -12.9% | 7.08µM* | x | -2.2% | 3.5%
C[C@@H]1C[C@H](OC(=O)c2ccccc2O)CC(C)(C)C1 | -12.4%[21.7 µM] | -1.3% | 4.1%[20.9 µM] | 1.0%[40.3 µM] | -3.2%[25.5 µM] | x
COc1ccc(C(=O)N2CCC3(CCCN(c4ccccc4)C3)CC2)cc1 | x | -7.1% | u | u | x | x
CCOc1ccc(NC(=O)Cn2nnc3c(cnn3-c3ccc(F)cc3)c2=O)cc1 | 0.2% | x | 7.94µM* | -34.6% | 0.5% | -0.7%
COc1ccc(OC)c(C2CC(=O)N3CN(c4cccc(Cl)c4C)CSC3=C2C#N)c1 (stereo not given) | -10.2% | 7.94µM* | 3.16µM* | -19.5% | u | 4.9%
